Hits are enriched below; roughly 19% of the tested compounds scored in any of these assays.
HT1080-NT tox = kills 2HG-producing HT-1080-NT fibrosarcoma cells; 360,000 tested, 1.6% active; AID 686970; Potency, µM (series often up to 46.1 µM), inactives show at the highest dose activity, negative = less viability, actives largely listed as cytotoxic; HT-1080-NT fibrosarcoma viability, CellTiter-Glo ATP luminescence, 48 h;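 also: NT is the 2HG producing partner of a matched IDH1 knockdown line; potency is read from the fitted curve at half-maximal effect; 0% = DMSO-treated cells and -100% = media-only wells without cells; nearly all actives have a fitted effect of over 55% in size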
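Compounds were tested in concentration-response format on HT-1080-NT cells for 48 hours at 37 degrees C. Cell viability came from CellTiter-Glo luminescence; curves were classified by r2, response magnitude and activity.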
TDP1 cell CPT = DT40-hTDP1 cell growth loss with CPT; chicken DT40 Tdp1-/-;hTDP1 cells + 20 nM CPT, ATP luminescence, 48 h; Potency, µM (titrated, usually from 46.2 µM), for the others: at the highest dose activity change, negative = growth inhibition, most hits filed as inhibitors; 420,000 tested, 12% active; also: potency is read from the fitted curve at half-maximal effect; nearly all actives have a fitted effect of over 55% in size
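Chicken DT40 Tdp1-/- cells stably complemented with human TDP1 were seeded at 400 cells/well in medium containing 20 nM camptothecin, exposed to pin-transferred compounds, and grown at 37 °C for at least 48 hr. Viability was read as ATP luminescence.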
HT1080 IDH1KD tx = HT-1080 IDH1 knockdown cell toxicity (counter line) | AID 686971 | 360,000 tested, 2% active | Potency, µM (titrated, usually from 46.1 µM), for the others: top-dose activity, negative = toxicity, usual class: cytotoxic | HT-1080 IDH1 knockdown viability, ATP luminescence, 48 h;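 also: potency is read from the fitted curve at half-maximal effect; 0% = DMSO wells and -100% = cell-free medium wells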
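Assay cells: HT-1080 with IDH1 knockdown, 750 per well, RPMI/5% FBS. Exposure: 48 h at 37 °C following 2 h pre-incubation. Read: CellTiter-Glo luminescence; fitted concentration-response, curve class assigned.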
IL-1B inflam inh = inhibitors of inflammasome signaling (IL-1 beta secretion); THP-1 LPS/ATP IL-1B secretion, AlphaLISA, 16 h; active compounds read low; activity change, % at 57.5 µM; 360,000 tested, 4.7% active; in the data active = activity change below about -50%; inconclusive = mostly about -30% to -49%
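THP-1 cells pretreated 1 hr with compounds (up to 57.5 uM final), then stimulated with LPS (250 ng/mL final) plus ATP (1.25 mM final); secreted IL-1B measured by AlphaLISA after 16 hr, decreased signal indicating inhibition.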
DT40 TDP1 no CPT = qHTS for Inhibitors of human tyrosyl-DNA phosphodiesterase 1 (TDP1): qHTS in cells in absence of CPT; DT40 Tdp1-/- hTDP1 cells, no CPT, ATP luminescence, 48 h; Potency, µM (series often up to 46.2 µM), for inactives: at the top dose activity change, negative = growth inhibition, most hits filed as inhibitors; 420,000 tested, 15% active; also: potency is read from the fitted curve at half-maximal effect; nearly all actives have a fitted effect of over 55% in size
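Chicken DT40 Tdp1-/- cells stably complemented with human TDP1 were seeded at 400 cells/well with DMSO in place of 20 nM camptothecin. After compound pinning, cells grew at least 48 hr at 37 °C; viability read by CellTiter-Glo luminescence.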
Starred values were filed as active, the others as inactive; i = inactive; ? = inconclusive; · = not tested or not shown; [ ] = remark or other dose. Unless noted, calls follow the shape of the dose curve; as a rule, active = well fitted curve in the direction sought with a large enough effect; inconclusive = small, poorly fitted or top-dose-only effect, or another doubt; inactive = no such curve, though single readings can be large; an effect the other way counts as inactive or inconclusive. Unless noted, % is scaled to controls: 0 for no effect and ±100 for the full control effect.

SMILES | HT1080-NT tox | TDP1 cell CPT | HT1080 IDH1KD tx | IL-1B inflam inh | DT40 TDP1 no CPT
Cc1ccccc1Nc1nc(N)nc(C)c1Br | -4.8% | ? | -13.9% | -3.3 | 14.6µM*
COc1ccc(C(=O)N2CCN(c3cccc(Cl)c3)CC2)cc1S(=O)(=O)NC1CC1 | ? | 14.6µM* | ? | 22.1 | 14.6µM*
C=CCn1cn[nH]c1=S | 10.5% | 5.17µM* | 16.8% | 26.4 | 0.2%
CCCn1c(=O)c(C(=O)NCCc2ccccc2)c(O)c2ccccc21 | 16.6% | 13µM* | -1.3% | 38.2 | ?
COCC(=O)N1CCC2(CC1)CCN(c1ccccc1)CC2 | · | -3.5% | · | · | -10.3%
COc1ccccc1CNC(=O)C12CC3CC(CC(C3)C1)C2 | -2.8% | ? | -22.2% | 11.8 | ?
Nc1nccs1 | 11.5%[92.2 µM] | -2.2% | 13.0%[92.2 µM] | · | -19.4%
COC(=O)CCCC[C@@H]1O[C@H](CCc2ccccc2)Cc2[nH]c(=S)[nH]c(=O)c21 | 8.2% | -7.4% | 2.1% | 27.9 | ?
CCc1nc2ccc(C(=O)NCCNC(C)=O)cn2c1N(C)CCCc1ccccc1 | 14.2% | -24.7% | 24.3% | 124.7 | ?
Cc1nnc(N2CCN(C(=O)NCCC(C)C)CC2)c2nn(-c3ccc(Cl)cc3)c(C)c12 | · | -3.4% | · | · | -19.0%
CC1=C(c2ccc(C)cc2)S(=O)(=O)N(Cc2ccc(C(=O)Nc3ccc(C)c(F)c3)cc2)C1=O | · | 25.9µM* | · | · | ?
Cc1cc(C)n(-c2nc(C)c(C)c(=O)n2CC(=O)Nc2ccc(OC(F)(F)F)cc2)n1 | · | 14.6µM* | · | · | 18.4µM*
COc1ccc(CCNC(=O)C(C)n2nc(C)c3c(C)n(-c4ccc(C)cc4)nc3c2=O)c(OC)c1 (stereo not drawn) | 20.6µM* | 23.1µM* | -25.3% | -50.4* | ?
Cc1cccc(C)c1NC(=O)CCCCCC1NC(=O)NC1C (stereo not drawn) | 4.1% | 2.3% | 1.2% | -55.4* | 22.3%
COc1ccc2c(c1)c(C(=O)CN1CCOCC1)c(C)n2C | 9.5% | -0.6% | 8.1% | 19.6 | -21.6%
COc1cc2c(cc1NS(=O)(=O)c1cccc(C#N)c1)n(C)c(=O)n2C | · | 20.6µM* | · | · | ?
CCOC(=O)C1=CN(Cc2cccc(F)c2)S(=O)(=O)N(C)C1c1ccc(F)c(Cl)c1 (stereo not drawn) | 4.8% | ? | 1.1% | 15.5 | 16.4µM*
CC(=O)c1ccccc1-c1ccc2c(c1)CC(CNC(=O)c1cc(C)on1)O2 (stereo not drawn) | · | -7.0%[9.04 µM] | · | · | ?
Cc1ccc(C)c(NC(=O)c2sc(Cl)nc2C)c1 | 13.5% | -2.1% | 16.6% | -58.1* | 10.3%
C/C(=N\NC(=O)COc1ccccc1[N+](=O)[O-])c1cccs1 | 0.5% | -22.6% | ? | 35.1 | ?
COC(=O)c1cccc(NC(=O)Nc2ccc(Cl)c(Cl)c2)c1 | ? | 18.4µM* | ? | -85.1* | ?
C=CCNc1oc(-c2ccc(OC)cc2)nc1C#N | -1.4%[9.24 µM] | 16.4µM* | -21.3% | -22.0 | ?
CCOC(=O)C1CCN(c2c(NC3CCCc4ccccc43)c(=O)c2=O)CC1 (stereo not drawn) | 0.7% | -15.6% | 4.8% | -16.9 | -21.4%
CN1CCN(c2nc(-c3ccccn3)nc3ccccc23)CC1 | 7.94µM* | ? | 7.94µM* | -6.6 | ?
O=C(c1cc2nc(-c3ccccc3)cc(-c3ccccc3)n2n1)N1CCN(C(=O)c2ccco2)CC1 | -28.9% | 23.1µM* | -26.2% | ? | 14.6µM*
SMILES | HT1080-NT tox | TDP1 cell CPT | HT1080 IDH1KD tx | IL-1B inflam inh | DT40 TDP1 no CPT
COc1cccc2sc(N(CCN(C)C)C(=O)c3ccc4c(c3)CCCC4)nc12 | -2.7% | ? | -15.0% | i | ?
Cc1nc(-c2ccccn2)sc1C(=O)Nc1ccc(Cl)c(Cl)c1 | -7.8% | ? | 0.7% | -9.0 | 14.6µM*
CSC1SCC2C(=O)N(C)C(C(C)C)C(=O)OCC(NC(=O)c3cnc4ccccc4n3)C(=O)NC(C)C(=O)N(C)C1C(=O)N(C)C(C(C)C)C(=O)OCC(NC(=O)c1cnc3ccccc3n1)C(=O)NC(C)C(=O)N2C (stereo not drawn) | -31.5% | -72.4% | 0.0012µM* | -115.8* | -83.4%
CC1(Cc2ccc(Cl)c(Cl)c2)C(=O)Nc2c(Cl)ccc(Cl)c21 (stereo not drawn) | ? | ? | ? | 27.1 | ?
O=C(Nc1ccc2oc(-c3ccc(Cl)c(Cl)c3)nc2c1)c1ncn[nH]1 | 8.6% | 5.17µM* | -0.2% | 10.1 | 5.17µM*
COC(=O)CSc1nc(C)c(C(=O)Nc2ccccc2C)c(-c2ccc(Cl)cc2)c1C#N | -8.9% | ? | -4.1% | -75.7* | ?
COc1cccc(CNc2nc3cc(-c4cccc(OC)c4)sc3c(=O)n2C)c1 | -1.5% | ? | 6.8% | 38.4 | ?
COc1ccc(-c2csc(NC(=O)c3ccccc3F)c2C(=O)O)cc1 | -0.7% | ? | -15.9% | ? | ?
CCOC(=O)c1sc(NC(=O)c2ccncc2)c(C#N)c1C | ? | 6.51µM* | -0.6% | 25.5 | 5.17µM*
S=C(NCc1cccnc1)Nc1ccc(Oc2ccc(Cl)cc2)cc1 | ? | ? | ? | -18.1 | ?
CN(c1cccc(Cl)c1)S(=O)(=O)c1cccc(C(=O)NN2CCOCC2)c1 | 4.5% | 12.4% | 10.0% | 4.5 | 0.5%
COC(=O)c1cc2c(ccn2-c2ccc(F)cc2)n1CC(=O)C(C)(C)C | 2.9% | ? | -12.2% | -10.8 | ?
CC1CCCCC1NC(=O)/C(C#N)=C/c1ccc2c(c1)OCCO2 (stereo not drawn) | -13.7% | ? | -8.7% | -101.7* | ?
O=C(Cc1ccccc1)N/N=C/c1ccc[nH]1 | 11.9% | -8.4% | 6.7% | -14.4 | -12.9%
Cc1ccc(-c2nn(CC(=O)N3CCOCC3)c(=O)c3ccccc23)cc1S(=O)(=O)N(C)C | -1.9% | 0.4% | -8.4% | -0.8 | -11.8%
Cc1ccccc1Nc1nn2c(=O)c3ccc(C(=O)N4CCCC(C)C4)cc3nc2s1 (stereo not drawn) | -0.6% | 14.6µM* | 10.5% | -0.4 | 16.4µM*
Cc1ccc(-n2[nH]c(C)c(C=Nc3ccc(S(=O)(=O)Nc4nc(C)cc(C)n4)cc3)c2=O)c(C)c1 | -5.2% | ? | -3.1% | -1.6 | -9.2%
COc1ccc(NC(=O)CC2NCCNC2=O)c(OC)c1 (stereo not drawn) | · | 1.5% | · | · | -14.9%
c1ccc(C(c2nnnn2C2CCCC2)N2CCCCCC2)nc1 (stereo not drawn) | -22.0% | -20.5% | 19.1%[9.24 µM] | 4.2 | ?
